Results as given in PubChem BioAssay (NCI).
This is part of a sample that, as a whole, favours compounds with a hit. Of some 83,000 tested, about 20% had one in any assay.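 Testing used 96-well plates and a 48-hour single-concentration exposure. Example: -40 means 40% of the starting cells died.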 A number with no mark means an inactive call.

These compounds were tested on SNB-19 CNS (assay: NCI-60 one-dose screen, 48 h (100 = growth as untreated, 0 = no growth, -100 = all killed)). Conditions: 10 µM unless noted.
Method: Growth inhibition of the SNB-19 human tumor cell line is measured as a screen for anti-cancer activity. Cells are grown in 96 well plates and exposed to the test compound for 48 hours. Compounds are tested at a single concentration, which is 10^-5 M for most compounds. The reported endpoint is percent growth (GI% or GIPRCNT), where numbers from 0 - 100% represent growth inhibition, and numbers from -100% - 0 represent cell death. For example, a value of 40 represents 60% growth inhibition. A value of 0 means no net growth occurred over the course of the experiment. A value of -40 indicates 40% of cells at the beginning of the experiment died by the end of the experiment. A value of -100 means all cells are dead at the end of the experiment.
NCI-60 Human Tumor Cell Lines Screen was performed using the standard one-dose NCI protocol, which is described in more detail at https://dtp.cancer.gov/discovery_development/nci-60/default.htm.
Compounds with GIPRCNT values below 10 were considered active. Activity score was based on GIPRCNT using the following formula: […]
Score is 0 for GIPRCNT values of 100 or above, 50 for GIPRCNT values of 0, and 100 for GIPRCNT values of -100.

Row | Structure (SMILES) | growth
1 | CN1CCN(C(=S)S)CC1 | 103%
2 | C#CC(O)c1ccccc1 (stereo not given) | 104%
3 | Oc1cccnc1CN1CCCC1 | 104%
4 | O=S(=O)(c1ccc(NC(=S)NCc2cccnc2)cc1)N1CCCCC1 | 60.6%
5 | O=c1cc(C(F)(F)F)[nH]c(=S)[nH]1 | 94.4%
6 | CC1CCC(C)(C)c2ccccc21 (stereo not given) | 103%
7 | CCOC(=O)/C(C)=C\c1ccc(OC)c(OC)c1 | 107%
8 | CCOC(=O)c1cc(C)[nH]c(=O)c1C#N | 106%
9 | c1ccc2[nH]c(Cc3nc4ccccc4[nH]3)nc2c1 | 130%
10 | O=C(O)CCCCCNC(=O)OCc1ccccc1 | 105%
11 | COc1ccc(/C=C\C(=O)/C=C/c2ccc(OC)cc2)cc1 | 89.3%
12 | C1C[S+]2CC[S+]1CC2 | 103%
13 | C/C(=N\N=C(/C)c1cccc([N+](=O)[O-])c1)c1cccc([N+](=O)[O-])c1 | 80.7%
14 | C=C1CC2(OC1=O)C(=O)N(C)c1ccc(I)cc12 (stereo not given) | 64%
15 | CCOC(=O)c1ccc(Nc2sc(C(=O)c3ccc(Br)cc3)c(N)c2C#N)cc1 | 62.5%
16 | ClCC(Cl)[C@@H]1CC2C=CC1C2 (stereo not given in full) | 104%
17 | O=C(OCC1CCCO1)c1ccc([N+](=O)[O-])cc1 (stereo not given) | 102%
18 | Nc1ccc(F)cc1F | 109%
19 | Cc1cc(=O)n(Nc2ccccc2)c(O)c1C#N | 103%
20 | CCN(CC)CCN1CNC(=S)NC1 | 104%

Row | Structure (SMILES) | growth
21 | N#C/C(=C\c1ccc2c(c1)OCO2)c1ccccc1 | 86.4%
22 | CC(=O)Nc1ccc(/C=C2\SC(=S)N(/C=C(\C(C)=O)C(N)=O)C2=O)cc1 | 100%
23 | CC1(C)C2CCC1(C)C1(C2)OCCS1 (stereo not given) | 88.8%
24 | CCOC(=O)C(CCC#N)(CCC#N)C(=O)OCC | 100%
25 | Cn1c(=O)[nH]c2ccccc2c1=O | 94.3%
26 | OCc1cccnc1 | 96.8%
27 | CCCCCCCCCCCCCCCCCC(=O)NCCNC(=O)CCCCCCCCCCCCCCCCC | 108%
28 | O=C(c1ccccc1O)N1CCCC1 | 97.2%
29 | O=C(O)Cc1ccccn1 | 101%
30 | Cc1c(Cl)cccc1NC(=S)NC(=O)c1ccccc1 | 107%
31 | Cc1cc(Cc2ccccc2)c(O)c(Cc2ccccc2)c1 | 102%
32 | C=CCc1cc(OC)c(O)c(OC)c1 | 109%
33 | C[n+]1c(/C=C\C=C\N2CCCCC2)sc2ccccc21 | 15.4%
34 | CCOc1ccc(NC(=S)N2CCC(CCCC3CCN(C(=S)Nc4ccc(OCC)cc4)CC3)CC2)cc1 | 96%
35 | NNC(=O)N/N=C1\C(=O)N(c2nccs2)C(=O)C(=O)C1c1nc2ccccc2s1 (stereo not given) | 101%
36 | O=C(CCCl)OCCOc1ccccc1 | 108%
37 | Nc1ccn(C2CC(N)C(CO)O2)c(=O)n1 (stereo not given) | 68.2%
38 | CC(=O)OCC1CCC(COC(C)=O)CC1 (stereo not given) | 109%
39 | COC(=O)c1ccc([N+](=O)[O-])c(C)c1 | 119%
40 | CCOc1ccc(C(=O)NCC(C)C)cc1 | 99.3%
